# This is a sample that favours compounds with a hit; in the whole collection about 4.9% have one here.
# tim10-1 inh = inhibits growth of tim10-1 mutant yeast. S. cerevisiae tim10-1 ts strain growth, BacTiter-Glo, 24 h. inhibition, % at 20 µM. actives 2.2% (n = 330,000);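 active means inhibition of at least 40%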;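 further: mutant grown at 25 °C; 0% = DMSO wells with yeast and 100% = wells holding no yeast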
# tim23-1 inh = growth inhibitors of tim23-1 mutant yeast. S. cerevisiae tim23-1 growth, BacTiter-Glo luminescence, 24 h. inhibition, % at 20 µM. actives 1.3% (n = 330,000);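 active means growth inhibition of the mutant yeast at or above 50%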;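 further: temperature-sensitive mutant grown at 25 °C; plate controls were DMSO-treated mutant yeast for no effect and medium wells lacking yeast for full effect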
# SKKanGAS inh = inhibitors of SKKanGAS S. pyogenes growth in kanamycin (SK-promoter or general growth effect) | inhibition, % at 7.5 µM | actives 1.3% (n = 300,000) | BacTiter-Glo, 6 h | AID 1662;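 active means mean replicate score, as percent of positive control median, at least 50; inconclusive means mean below 50 but one replicate at or above 50; inactive means mean and every replicate below 50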;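 further: strain carries kanamycin resistance gene driven by streptokinase promoter and grows in 40 µg/ml kanamycin; loss of luminescence reflects streptokinase promoter inhibition or plain growth inhibition; 0% = median of DMSO wells and 100% = positive control at its reference dose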
# NLRP3 yeast inh = inhibitors of NALP3 inflammasome in yeast. Yeast reconstituted NLRP3/ASC/caspase-1, beta-gal luminescence, 24 h. inhibition, % at 10 µM. actives 0.39% (n = 330,000). AID 2825;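 active means inhibition of 50% or more; inactive means inhibition below 50%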;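 further: plate controls were induced DMSO wells for no effect and uninduced yeast grown without galactose for full effect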
# NALP1 inh = inhibitors of NALP1 inflammasome in yeast; S. cerevisiae NALP1/ASC/caspase-1 growth, X-gal OD620, 72 h; inhibition, % at 10 µM; actives 0.61% (n = 280,000); AID 2071; in the data active means inhibition mostly above about 24%, no sharp cut-off; inactive means mostly below about 32%
# TIM10 inh = inhibits growth of TIM10 yeast strain; S. cerevisiae TIM10 strain growth, BacTiter-Glo luminescence, 24 h; inhibition, % at 10 µM; actives 1.4% (n = 330,000); AID 463195;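 active means inhibition of 40% or more at the single tested concentration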;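 further: wild-type TIM10 isogenic control strain grown at permissive 25 °C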
# tim10-1 conf = confirmation of tim10-1 mutant yeast growth inhibitors. actives 56% (n = 7,400). shares compounds with tim10-1 inh. AID 463213. S. cerevisiae tim10-1 ts strain growth, BacTiter-Glo, 24 h. inhibition, % at 20 µM;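 active means inhibition of yeast growth at or above a set limit in either of two repeat tests at 20 µM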;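 further: tim10-1 mutant grown at permissive 25 °C to find synthetic lethal compounds; 0% = DMSO yeast wells and 100% = medium wells without yeast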
# TIM10 conf = confirmation of TIM10 yeast growth inhibitors; shares compounds with TIM10 inh; S. cerevisiae tim10 strain growth, BacTiter-Glo luminescence, 24 h; inhibition, % at 10 µM; actives 63% (n = 4,600);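 active means inhibition of yeast growth at or above a set limit in either of two replicates at 10 µM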;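 further: this counterscreen used the strain with wild-type TIM10; 0% = yeast with DMSO and 100% = medium wells lacking yeast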
# tim23-1 conf = tim23-1 yeast growth inhibition, confirmed; inhibition, % at 20 µM; shares compounds with tim23-1 inh; S. cerevisiae tim23-1 growth, BacTiter-Glo luminescence, 24 h; actives 83% (n = 4,400); AID 463218;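 active means inhibition above about 39% in either of two replicate wells at 20 µM, limit read from the data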;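 further: temperature-sensitive tim23-1 mutant grown at 25 °C; 0% = DMSO wells with yeast and 100% = medium wells without yeast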
# * marks the source's active call; other numbers are inactive results; ? = inconclusive; · = no result given.
SMILES,tim10-1 inh,tim23-1 inh,SKKanGAS inh,NLRP3 yeast inh,NALP1 inh,TIM10 inh,tim10-1 conf,TIM10 conf,tim23-1 conf
NC(=O)c1ccc(OCC(=O)N2CCNC2=O)cc1,9.3,12.7,·,11.0,·,-8.5,·,·,·
O=C(NC(=S)Nc1cccc(F)c1)c1cccc([N+](=O)[O-])c1,48.8*,54.2*,-1.5,28.3,12.7,6.2,3.1,·,51.6*
Cc1cccc2c1N(CCOc1ccccc1Cl)C(=O)C2=O,50.5*,55.9*,13.4,15.9,1.4,27.3,19.2,·,-30.4
CCCc1ccc(/C=C2\C(=O)c3ccccc3C(O)=C2C(=O)OCC)cc1,65.9*,51.6*,40.3,3.6,·,45.1*,66.0*,48.4*,57.4*
COc1cccc(-c2nc(CS(=O)(=O)CC(=O)Nc3ccccc3Cl)c(C)o2)c1,23.0,14.3,22.5,15.4,14.4,-9.0,·,·,·
Cn1cc(S(=O)(=O)N2CCOCC2)cc1C(=O)NCc1ccccc1Cl,14.2,24.9,0.8,10.9,-14.2,3.4,·,·,·
S=C(Nc1ccccc1)N1CCn2c1nc1ccccc12,55.5*,66.3*,16.4,33.4,0.9,42.1*,33.1*,44.0*,54.7*
COc1ccc(OC)c(CCNC(=O)Cn2cccc2C(=O)c2ccccc2)c1,17.4,6.5,-8.6,10.5,4.1,-5.7,·,·,·
CCOc1ccc(NC(=O)CCNC(=O)C2CCN(S(=O)(=O)c3ccccc3)CC2)cc1,-5.6,5.7,4.9,4.1,3.2,-1.0,·,·,·
CCCOC(=O)/C(=C\c1ccc([N+](=O)[O-])o1)NC(=O)c1ccccc1,56.3*,42.3,1.2,4.5,8.2,53.6*,46.9*,-8.3,·
Cc1cccc(C(=O)O/N=C(\N)Cc2ccc([N+](=O)[O-])cc2)c1,40.2*,80.6*,2.9,22.1,20.5,87.4*,57.9*,90.6*,90.7*
C=CCNC(=O)c1c(CSc2ccc(Cl)cc2)noc1C(=O)NCc1ccccc1,24.0,20.0,39.4,13.8,·,10.5,·,·,·
Oc1c(Br)cc(Br)cc1CNc1ccc(F)cc1,34.6,21.1,?,36.6,25.5,22.4,·,·,·
CC(C)(C)C1CCC(C(=O)OCC(=O)Nc2ccc3[nH]c(=O)[nH]c3c2)CC1 (stereo not given),29.9,10.6,2.6,23.3,-1.4,-0.8,·,·,·
COc1ccc(Br)cc1C(=O)NC(=S)Nc1ccc(CN2CCOCC2)cc1,55.3*,51.2*,-3.8,5.3,16.1,34.8,18.7,·,57.1*
N/C(=N\OC(=O)c1ccco1)c1cccc(Br)c1,55.6*,64.2*,-1.4,-1.5,5.2,60.9*,55.5*,54.2*,45.0*
CCCN1C(=O)/C(=C2\SC(N3CCCCC3)=NC2=O)c2ccccc21,41.9*,50.3*,18.6,22.2,35.5,29.9,31.8*,·,47.8*
O=[N+]([O-])c1cc(/C=N/Nc2nc(N3CCCCC3)nc(N3CCCCC3)n2)ccc1O,48.7*,50.5*,3.5,-10.4,-7.4,52.1*,39.1*,-4.5,51.6*
CCCCNC(=O)c1sc2ncnc(N3CCc4ccccc4C3)c2c1C,47.5*,54.8*,2.9,17.4,8.6,43.2*,34.8*,36.2*,51.1*
COc1ccc(NC(=O)CSc2nc3ccccc3nc2N2CCCC2)c(OC)c1,-24.5,6.4,-1.2,8.1,24.1,0.9,·,·,·
COC(=O)C1=C(C)N(c2cc(C)cc(C)c2)/C(=C/c2ccco2)C1=O,55.4*,54.1*,-7.5,-4.8,8.5,39.4,28.1,·,50.0*
Cc1cccnc1NC(=O)CNC(=O)c1ccccc1,-7.7,-6.7,·,14.9,·,5.0,·,·,·
CCN(CC)C(=O)CSc1nsc(SCC(=O)N(CC)CC)c1C#N,0.9,-0.3,·,10.8,2.6,-2.0,·,·,·
N#C/C(=C\c1ccccc1[N+](=O)[O-])C(=O)NCc1ccccc1,49.1*,71.0*,4.7,12.3,13.7,45.6*,54.5*,50.7*,74.2*
OC(CN1CCN(c2ccccn2)CC1)Cn1c2ccc(Cl)cc2c2cc(Cl)ccc21 (stereo not given),47.2*,54.9*,43.5,30.8,-1.7,-28.4,20.9,·,-39.5
O=C(NCCCc1ccccc1)Nc1cccc(Cl)c1,44.3*,56.5*,-10.3,27.1,47.4,45.9*,23.9,-11.2,65.6*

# Source: PubChem
